Results reported in PubChem BioAssay (Tox21).
Results filed as inconclusive are left out. Where a call stands in place of a potency, no number is given. The source made the active and inactive calls. The call rests on the fitted dose curve; in most records, active means well fitted inhibition curve with a large enough effect in the signal ratio in the repeat runs (not every such curve was filed as active); inconclusive means weak or mixed curves; inactive means flat fitted curve, though single readings scatter; the % refers to the signal ratio.
Potency means the concentration at half of the fitted maximal effect.

What follows are molecules tested against Progesterone receptor (Homo sapiens) (UniProt P06401) (assay: qHTS assay to identify small molecule antagonists of the progesterone receptor (PR) signaling pathway (AID 1346795)). Settings: PR-UAS-bla HEK293T, beta-lactamase FRET ratio, 16 h; series mostly up to 92.4 µM.
Progesterone receptor (Homo sapiens), sequence (P06401 whole entry, looked up): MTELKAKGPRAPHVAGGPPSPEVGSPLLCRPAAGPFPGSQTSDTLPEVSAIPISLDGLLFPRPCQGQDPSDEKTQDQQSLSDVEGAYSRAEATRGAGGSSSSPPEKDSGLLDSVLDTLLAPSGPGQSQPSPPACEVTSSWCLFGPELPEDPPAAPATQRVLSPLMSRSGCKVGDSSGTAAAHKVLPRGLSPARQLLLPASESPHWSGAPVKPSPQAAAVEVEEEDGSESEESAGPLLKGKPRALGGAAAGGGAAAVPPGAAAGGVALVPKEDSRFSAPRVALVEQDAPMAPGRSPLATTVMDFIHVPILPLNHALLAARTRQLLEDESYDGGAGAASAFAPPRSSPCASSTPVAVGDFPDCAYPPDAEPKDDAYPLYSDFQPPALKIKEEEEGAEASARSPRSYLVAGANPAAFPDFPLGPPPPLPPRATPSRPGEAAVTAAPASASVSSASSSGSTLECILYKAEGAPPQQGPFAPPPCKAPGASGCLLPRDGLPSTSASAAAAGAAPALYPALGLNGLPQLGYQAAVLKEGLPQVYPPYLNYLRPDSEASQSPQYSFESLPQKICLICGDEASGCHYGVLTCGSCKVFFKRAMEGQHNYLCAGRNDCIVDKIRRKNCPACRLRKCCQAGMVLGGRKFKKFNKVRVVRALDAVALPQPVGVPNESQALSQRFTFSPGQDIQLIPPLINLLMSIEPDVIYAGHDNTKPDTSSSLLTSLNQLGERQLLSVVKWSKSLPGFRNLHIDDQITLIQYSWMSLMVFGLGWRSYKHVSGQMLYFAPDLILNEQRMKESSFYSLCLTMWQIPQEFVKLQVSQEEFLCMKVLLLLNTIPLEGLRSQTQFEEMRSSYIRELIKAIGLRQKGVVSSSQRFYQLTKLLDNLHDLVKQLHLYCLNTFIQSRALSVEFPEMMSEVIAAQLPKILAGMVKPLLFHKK
Source text: National Center for Advancing Translational Sciences [NCATS]
NIH Chemical Genomics Center [NCGC]
U.S. Environmental Protection Agency [EPA]
National Institutes of Environmental Health Sciences [NIEHS]
National Toxicology Program [NTP]
U.S. Food and Drug Administration [FDA]
Progesterone receptor (PR), a nuclear hormone receptor, plays an important role in development, metabolic homeostasis and reproduction. […] Endocrine disrupting chemicals (EDCs) and their interactions with steroid hormone receptors like PR causes disruption of normal endocrine function. To identify the compounds that inhibit PR signaling, a PR-UAS-bla GripTite cell line i.e. PR-UAS-bla HEK293T (Invitrogen, Carlsbad, CA, USA) containing a beta-lactamase reporter gene under the control of an Upstream Activator Sequence (UAS) was used to screen Tox21 10K compound library.
Tox21 Assay Protocol Summary:
PR-UAS-bla HEK293T cells were dispensed at 3,000 cells/4 uL of assay medium containing 2% charcoal stripped FBS per well into black wall/clear-bottom 1536-well plates using a Multidrop Combi (ThermoFisher Scientific, Waltham, MA) dispenser. After the assay plates were incubated at a 37C and 5% CO2 for 6 hr, 23 nL of compounds dissolved in DMSO, positive controls or DMSO only was transferred to the assay plate by a Pintool station (Kalypsys, San Diego, CA), followed by addition of 1 uL (1nM as final concentration) of Promegestone (R5020) in assay medium using a BioRAPTR FRD (Flying Reagent Dispenser, Aurora Discovery, San Diego, CA). The plates were incubated at 37C and 5% CO2 for 16 hr. Then 1 uL of LiveBLAzer B/G FRET substrate was added using a FRD. After the plates were incubated at room temperature for 2 hours, fluorescence intensity was measured by an Envision plate reader (PerkinElmer, Shelton, CT).
With `COc1ccc2c(c1OC)C(=O)O[C@@H]2[C@H]1c2cc3c(cc2CCN1C)OCO3` the Potency was “inactive”.
In the case of `C[C@H]1[C@H](c2ccc(Cl)cc2)SC(=O)N1C(=O)NC1CCCCC1`, the Potency is reported as 13.7 µM (active).
In the case of `COCCC#N`, the Potency is reported as “inactive”.
For `COc1cnc(OC)n2nc(NS(=O)(=O)c3c(OCC(F)F)cccc3C(F)(F)F)nc12`, the Potency was “inactive”.
`Cc1nn(-c2cc(NS(C)(=O)=O)c(Cl)cc2Cl)c(=O)n1C(F)F` was tested, and the Potency was “inactive”.
For `CCC(C)Br` (stereo not given), the Potency was “inactive”.
In the case of `BrCCCBr`, the Potency is reported as “inactive”.
With `CC1CCCC1` the Potency was “inactive”.
With `Cc1cc(C2CC2)nc(Nc2ccccc2)n1` the Potency was 30.6 µM (active).
With `C[C@]12CC[C@H]3[C@@H](CCC4=CC(=O)CC[C@@H]43)[C@@H]1CC[C@@H]2OC(=O)CCc1ccco1` the Potency was “inactive”.
For `CCC[CH2][Sn]([CH2]CCC)([O]C(C)=O)[O]C(C)=O`, the Potency was 0.195 µM (active).
With `CN1C(=O)[C@@H](NC(=O)c2cc3ccccc3[nH]2)N=C(c2ccccc2)c2ccccc21` the Potency was “inactive”.
`CO/N=C(/C1=NOCCO1)c1ccccc1Oc1ncnc(Oc2ccccc2Cl)c1F` was tested, and the Potency was 27.3 µM (active).
In the case of `O=[N+]([O-])C(Br)Br`, the Potency is reported as “inactive”.
`[Cl-].[Cl-].[Cl-].[Yb+3]` was tested, and the Potency was “inactive”.
In the case of `C=CC(=C)C`, the Potency is reported as “inactive”.
With `CCCCN(CCCC)C(=S)S` the Potency was “inactive”.
For `O=C(N[C@H]1N=C(c2ccccc2F)c2cccc3c2N(CC3)C1=O)c1cc2ccccc2[nH]1`, the Potency was “inactive”.
`CC(=O)[O-].CC(=O)[O-].CC(=O)[O-].[Cr+3]` was tested, and the Potency was “inactive”.
In the case of `O=C(CCCCl)c1ccc(F)cc1`, the Potency is reported as “inactive”.
`COP(=S)(OC)Oc1ccc([N+](=O)[O-])c(C)c1` was tested, and the Potency was 6.11 µM (active).
In the case of `COC(=O)N(OC)c1ccccc1COc1ccn(-c2ccc(Cl)cc2)n1`, the Potency is reported as 4.86 µM (active).
In the case of `Oc1ccc([C@H]2CNCc3c2ccc(O)c3O)cc1O`, the Potency is reported as “inactive”.
In the case of `CCC[CH2][Sn]([CH2]CCC)([CH2]CCC)[O][Sn]([CH2]CCC)([CH2]CCC)[CH2]CCC`, the Potency is reported as 0.752 µM (active).
In the case of `CCCCCCCc1ccc(O)cc1`, the Potency is reported as 21.7 µM (active).
For `COc1c2c(cc3c1OCO3)CCN(C)C2`, the Potency was “inactive”.
`CCOP(=S)(OCC)SC(CCl)N1C(=O)c2ccccc2C1=O` (stereo not given) was tested, and the Potency was 27.3 µM (active).
With `O=[N+]([O-])c1ccc(Cl)c(Cl)c1Cl` the Potency was “inactive”.
With `O=C(Cl)c1ccccc1F` the Potency was “inactive”.
With `Oc1cc(Cl)c(Cl)c(Cl)c1Cl` the Potency was 21.2 µM (active).
For `Clc1ccc(C(Cl)(Cl)Cl)cc1Cl`, the Potency was “inactive”.
For `CC[N+]1(CC)CCC(OC(=O)C(O)(c2ccccc2)c2ccccc2)C1` (stereo not given), the Potency was “inactive”.
In the case of `[O-][Cl+3]([O-])([O-])O`, the Potency is reported as “inactive”.
For `Clc1cc(Cl)c(-c2cc(Cl)c(Cl)cc2Cl)cc1Cl`, the Potency was 10.2 µM (active).
For `CC(=O)[O-].CC(=O)[O-].O.O.[Zn+2]`, the Potency was “inactive”.
With `c1ccc2nc(N3CCNCC3)ccc2c1` the Potency was “inactive”.
In the case of `COc1ccc2c3c1O[C@H]1[C@H](O)CC[C@H]4[C@@H](C2)N(C)CC[C@@]341`, the Potency is reported as “inactive”.
For `CCCCC/C=C\C/C=C\C/C=C\C/C=C\CCCC(=O)NCC(=O)O`, the Potency was 26.6 µM (active).
For `COP(=S)(NC(C)C)Oc1ccc(C)cc1[N+](=O)[O-]` (stereo not given), the Potency was 7.7 µM (active).
In the case of `S=C=NCCc1ccccc1`, the Potency is reported as 19.4 µM (active).
